Screening data as filed in PubChem.
Sfp inh: Sfp phosphopantetheinyl transferase inhibition. Biochemical Sfp PPTase activity, qHTS. Potency, µM, inactives show largest response in the series, negative = inhibition, actives largely listed as inhibitors. 310,000 compounds, 3.5% hits;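 further: the enzyme is Sfp with the accession as filed and its product quenches rhodamine fluorescence; 0% = enzyme reaction without inhibitor and -100% = no enzyme wells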
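Reaction rates are the 30-min fluorescence difference (ex 525, em 598 nm) in wells containing 15 nM Sfp, 5 uM rhodamine-CoA and 12.5 uM BHQ-2-YbbR at pH 7.6 with 10 mM MgCl2.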
JMJD2A Tudor: blocks the human JMJD2A Tudor domain; O75164; AlphaScreen JMJD2A-Tudor / H3K4me3 peptide binding; Potency, µM (series often up to 114 µM), for inactives: top-dose activity change, negative = inhibition, hits mostly inhibitors; 390,000 compounds, 4.4% hits; AID 504339; further: on the % scale 0 is the no-effect control and ±100 the full control effect; nearly all actives have a fitted effect of over 50% in size
HP1b chromo inh: inhibitors of HP1-beta chromodomain binding to methylated histone tails; 390,000 compounds, 0.56% hits; Potency, µM (highest dose often 114 µM), without a hit: at the top dose activity change, negative = inhibition, actives largely listed as inhibitors; AlphaScreen HP1-beta / biotin-H3K9me3 peptide binding; further: nearly all actives have a fitted effect of over 70% in size
Target sequence (P83916 whole entry, looked up): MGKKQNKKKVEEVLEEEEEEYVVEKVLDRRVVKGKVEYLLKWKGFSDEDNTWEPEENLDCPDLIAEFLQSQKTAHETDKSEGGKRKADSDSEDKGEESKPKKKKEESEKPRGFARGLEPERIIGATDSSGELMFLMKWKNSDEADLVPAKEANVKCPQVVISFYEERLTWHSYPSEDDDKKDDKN
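Compound inhibition of the preformed complex between 50 nM HP1-beta and 50 nM biotinylated H3K9me3 peptide was read by AlphaScreen. Buffer was PBS pH 7.4 with 0.01% Tween-20. Incubations ran 30 min at room temperature, with 10 ug/mL donor/acceptor beads.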
BAZ2B block: blocks human BAZ2B. AlphaScreen BAZ2B-H3K14Ac peptide displacement. Potency, µM (top dose mostly 114 µM), for inactives: top-dose activity change, negative = inhibition, usual class: inhibitors. 360,000 compounds, 4.4% hits. AID 504333; further: on the % scale 0 is the no-effect control and ±100 the full control effect; nearly all actives have a fitted effect of over 60% in size
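AlphaScreen displacement of biotin-H3(5-23)K14Ac peptide (50 nM final) from BAZ2B (50 nM final) in PBS pH 7.4, 0.01% Tween-20; complex preformed 30 min RT, then compounds (top 110 uM) 30 min RT, beads 20 min dark.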
G9a inh: G9a (human) methyltransferase inhibition | G9a H3K9 monomethylation, AlphaScreen, 2 h | 350,000 compounds, 8.8% hits | Potency, µM (titrated, usually from 102 µM), inactives show at the top dose activity, negative = inhibition, usual class: inhibitors; further: on the % scale 0 is the no-effect control and ±100 the full control effect; nearly all actives have a fitted effect of over 75% in size
Target sequence (Q96KQ7 913-1193 limits assumed): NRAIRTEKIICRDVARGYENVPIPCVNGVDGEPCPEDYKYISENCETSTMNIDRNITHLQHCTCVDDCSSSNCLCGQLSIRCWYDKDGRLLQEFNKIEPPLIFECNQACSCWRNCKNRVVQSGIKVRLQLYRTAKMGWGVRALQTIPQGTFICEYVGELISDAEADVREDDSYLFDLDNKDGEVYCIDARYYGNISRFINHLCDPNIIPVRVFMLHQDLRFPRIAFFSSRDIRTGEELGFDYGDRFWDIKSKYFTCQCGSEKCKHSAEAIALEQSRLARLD
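AlphaScreen read-out: biotin-H3K9 peptide (500 nM) methylation by 20 nM enzyme with 20 uM SAM, 2 h at room temperature after 15 min compound preincubation; anti-monomethyl H3K9 antibody plus donor/acceptor beads, 10 min dark.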
Numbers without * were called inactive; ? = inconclusive; . = no result given; [ ] = another dose, or the depositor's remark. Rows were chosen to be rich in hits. Some 12% of all compounds tested hit in one or more screens of this group. The call rests on the fitted dose curve; in most records, active means well fitted curve in the direction sought with a large enough effect; inconclusive means small, poorly fitted or top-dose-only effect, or another doubt; inactive means no such curve, though single readings can be large; an effect the other way counts as inactive or inconclusive. Potency means the concentration at half of the fitted maximal effect.

SMILES	Sfp inh	JMJD2A Tudor	HP1b chromo inh	BAZ2B block	G9a inh
Cc1cc(C)c(S(=O)(=O)NCc2ccccn2)c(C)c1	10%	-12%	39%	11%	53%
C/C(=N\Nc1ncc(Cl)cc1Cl)c1ccc(OC(F)F)cc1	56µM*	-14%	41%	5%	29%
CCOC(=O)c1c(NC(=O)COc2ccc(OC)cc2)sc(C(=O)N(CC)CC)c1C	.	-16%	13%	?	-38%[59 µM]
Cn1cccc1/C=C(\C#N)C(N)=S	-4%	-23%	-17%	?	50µM*
COc1ccc(CCNCc2csc3nc4ccccc4n23)cc1OC	5%	89µM*	10%	?	50µM*
Cc1ccc(NC(=S)NNC(=O)CCn2cc(C)cn2)cc1	5%	-11%	29%	-2%	50µM*
CC(C)OC(=O)c1cccnc1SCc1cc(=O)n2ccccc2n1	1%	-8%	54%	-8%	50µM*
CC(=O)c1cc(-c2ccccc2)n(CC(=O)N2CCCC2)c1C	5%	-17%	-3%	56µM*	?
O=c1c2ccccc2nnn1CSc1nc2ccccc2c(=O)n1CCCO	2%	-15%	41%	-14%	-31%
CCc1nnc(NS(=O)(=O)c2ccc(N/C=C\C(=O)c3ccc(C)cc3)cc2)s1	7%	?	19%	?	-32%[59 µM]
CC1CCN(C(=O)c2cccc(NC(=O)c3nsc4ccccc34)c2)CC1	.	?	20%[57 µM]	0%	-4%[59 µM]
O=C(CCCCCC(=O)N(CCO)CCO)N(CCO)CCO	17%	-12%[11.4 µM]	32%	-2%	40µM*
COc1ccccc1C(=O)Nc1ccc(-c2nc3cc(C)cc(C)c3o2)cc1	.	-23%	62%	40%	31%[59 µM]
Cc1ccsc1C=Nc1ccc(O)cc1	?	79µM*	?	40µM*	13µM*
COc1ccc(-c2cn3cc(C(F)(F)F)cc(Cl)c3n2)cc1	-1%	47%	80%	11%	50%[12.7 µM]
CC(C)=O	9%	.	.	.	-14%[59 µM]
COc1ccc(/C=N\NC(=O)c2ccc(F)cc2)cc1COc1cc(F)ccc1[N+](=O)[O-]	-5%	-21%	0%	-20%	.
Cc1nn(C)c(C)c1CN(C)C(=O)C1CCC(=O)N(C2CCCCCC2)C1 (configuration not stated)	9%	-2%	17%	11%	.
COc1ccc(C(=O)NC(=S)N2CC(C)OC(C)C2)cc1 (configuration not stated)	16%	-19%	-3%	-12%	7%[59 µM]
COc1ccc(NC(=O)C2=C(C)Nc3nc(SCc4ccccc4C)nn3C2c2cc(OC)c(O)c(OC)c2)cc1 (configuration not stated)	.	-10%	33%	79µM*	-26%[59 µM]
O=C(Cc1ccc(Br)cc1)Nc1ccccc1N1CCCC1	10%	?	-3%	?	50µM*
COc1ccc(C(CCNCc2ccc(F)cc2)c2ccc(F)cc2)cc1 (configuration not stated)	56µM*	9%	76%	1%	?
COc1cc(NC(=S)Nc2ccc(Br)cc2Cl)c(OC)cc1Cl	50µM*	-32%	?	-2%	10%[59 µM]
COc1ccc(NC(=O)CN(C)C(=O)c2ccc(-c3cccc(C(F)(F)F)c3)o2)cc1	19%	-15%	8%	-21%	21%
O=C(CSc1ncn[nH]1)NNC(=O)c1ccccc1	.	7.9µM*	37%	5%	9%[0.501 µM]
SMILES	Sfp inh	JMJD2A Tudor	HP1b chromo inh	BAZ2B block	G9a inh
Cc1cc(C(=O)Nc2nc(-c3ccccn3)cs2)ccc1[N+](=O)[O-]	8%	-29%	11%	28µM*	40µM*
CCn1c(-c2ccccc2)csc1=Nc1ccc(S(=O)(=O)O)cc1	16%	-32%	-22%	-35%	18µM*
Cc1ccc(-n2nc3c(c2NC(=O)c2c(-c4ccccc4Cl)noc2C)CSC3)cc1	-26%	-24%	18%	0%	45µM*
CCOc1cc(N2CCOCC2)c(OCC)cc1NC(C)C(=O)N1CCC(C)CC1 (configuration not stated)	-2%	?	-5%	-5%	40µM*
COCCNC(=O)c1ccc(CSc2nc3ccncc3n2Cc2ccccc2)cc1	.	-1%	50%	1%	-3%[59 µM]
COc1ccc(-c2nnc3ccc(SCC(=O)Nc4nccs4)nn23)cc1OC	15%	7%	22%	-10%	32µM*
Cc1cccn2c(=O)cc(CSc3nnc(NC(=O)c4ccc(F)cc4)s3)nc12	.	12%	22%[57 µM]	7%	0%[59 µM]
COc1cc(/C=C2\N=C(c3ccccc3)NNC2=O)cc(OC)c1OC	14%	-17%	28%	-21%	25µM*
O=C1N/C(=N\S(=O)(=O)c2ccccc2)S/C1=C\c1cc([N+](=O)[O-])ccc1O	13%	-17%	6%	-20%	?
Cc1cc(CNC(=O)[C@H](C)[C@H]2C[C@]2(C)[C@H](NC(=O)OCc2ccccc2)c2ccccc2)nn1C	27%	.	.	.	.
Cc1ccc(CCNC(=O)c2cc(S(=O)(=O)N3CCCC3)cn2C)cc1	?	-7%	22%	-4%	24%
Nc1ccc(S(=O)(=O)Nc2cccc3cccnc23)cc1	11%	-12%	.	.	.
COc1ccc(-c2[nH]c(-c3cc(OC)c4c(c3)OCO4)nc2-c2ccccc2)cc1	26%	?	?	?	40µM*
CCN(CC)C(=O)c1sc2c(c1C)c(=O)n(Cc1ccccc1)c(=O)n2Cc1c(C)cc(C)cc1C	.	-15%	27%	-16%	-5%[59 µM]
CCC1C(=O)N(c2nc(C)cc(C)n2)N=C1C (configuration not stated)	56µM*	11µM*	31%	?	20µM*
Cc1ccc(NC(=O)c2nc[nH]c2C(=O)Nc2ccc(C)cc2)cc1	4%	-13%	24%	2%	5%[59 µM]
CCOC(=O)c1cnc2ccc(Cl)cc2c1Nc1ccc(S(=O)(=O)Nc2ncccn2)cc1	11%	-6%	26%	-20%	-5%
COCCCNC(=O)CCCn1c(SCC(=O)c2ccc(Br)cc2)nc2c(sc3ccccc32)c1=O	.	-29%	0%	?	-45%[59 µM]
CSc1ccc(NC(=O)Nc2ccc(C(=O)NCC(=O)O)cc2)cc1	-13%	56µM*	-16%	50µM*	35µM*
